This is part of a sample that, as a whole, favours compounds with a hit. Of some 79,000 tested, about 15% had one in any assay. Values without a mark were called inactive. Activity calls are given as the source filed them. Rule as the data show it: active = growth inhibition above about 70%; inactive = the rest.
Experiment: NCI Yeast Anticancer Drug Screen. Data for the rad52 strain (AID 147);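 also: 0% = growth of vehicle-treated control cultures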
Conditions: S. cerevisiae rad52 mutant growth inhibition, active compounds read high
Protocol: Growth inhibition of yeast strains with defined genetic alterations is measured as a screen for potential anti-cancer activity. Selected strains with alterations in DNA damage repair or cell cycle control were exposed to compounds and growth inhibition was measured relative to vehicle treated controls. The strain used in this assay is rad52

Structure (SMILES) | growth inhibition (at 1.2 µM) [%] | growth inhibition (at 3.7 µM) | growth inhibition (at 11.0 µM) | growth inhibition (at 33.0 µM) | growth inhibition (at 100.0 µM)
O=C1Nc2ccc(Cl)c(I)c2C1=O | 3 | 10% | 7% | 32% | 84% (active)
CNC1C(OC2C(OC3C(O)C(O)C(N=C(N)N)C(O)C3N=C(N)N)OC(C)C2(O)CO)OC(CO)C(O)C1O (stereo not given) | -3 | 1% | 2% | 28% | -7%
Cn1c(N)nc(-c2ccc(Cl)cc2)c1SSc1c(-c2ccc(Cl)cc2)nc(N)n1C | -5 | -2% | 33% | 88% (active) | 98% (active)
CN(C)CCn1c2c3ccccc3ccc2c2oc(=O)c3ccccc3c21 | 24 | 21% | 94% (active) | 98% (active) | 97% (active)
O=[N+]([O-])/C=C/c1ccc2ccccc2c1 | 28 | 72% (active) | 100% (active) | 100% (active) | 99% (active)
COc1cc2c3c(cccc3c1)C(=O)N(CCN(C)C)C2=O | -43 | -14% | 20% | 55% | 87% (active)
Cc1ccc(-n2cc(-c3ccc(Cl)cc3)c(C#N)c2N)cc1 | 0 | 1% | 6% | 17% | 23%
CN(N=O)N1C(=O)SCC(c2ccccc2)(c2ccccc2)C1=O | -2 | 1% | 6% | 16% | 42%

— PubChem BioAssay (NCI)
